PostGolgi ctrl = inhibits growth of the yeast control strain | efflux-deficient yeast background strain, growth absorbance A615, 16 h | inhibition, % at 10 µM | 98,000 compounds, 5% hits
CYP2C9 inh = blocks human cytochrome P450 2C9 | P11712 | inhibition, % at 5 µM | 96,000 compounds, 20% hits | CYP2C9 Supersomes, luciferin-H conversion, luminescence;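 active means blocking of liver enzyme CYP2C9 beyond about 50% at 5 µM, limit read from the data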
CYP2C19 inhib = blocks human cytochrome P450 2C19; CYP2C19 Supersomes, luciferin-H EGE luminescence, 30 min; inhibition, % at 5 µM; 96,000 compounds, 21% hits;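 active means CYP2C19 inhibition above a set limit at 5 µM in the primary screen, cut at about 50% in these data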;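 further: plate controls were negative control wells for no effect and 2.5 mM tranylcypromine positive control for full effect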
Target sequence (P33261 whole entry, looked up): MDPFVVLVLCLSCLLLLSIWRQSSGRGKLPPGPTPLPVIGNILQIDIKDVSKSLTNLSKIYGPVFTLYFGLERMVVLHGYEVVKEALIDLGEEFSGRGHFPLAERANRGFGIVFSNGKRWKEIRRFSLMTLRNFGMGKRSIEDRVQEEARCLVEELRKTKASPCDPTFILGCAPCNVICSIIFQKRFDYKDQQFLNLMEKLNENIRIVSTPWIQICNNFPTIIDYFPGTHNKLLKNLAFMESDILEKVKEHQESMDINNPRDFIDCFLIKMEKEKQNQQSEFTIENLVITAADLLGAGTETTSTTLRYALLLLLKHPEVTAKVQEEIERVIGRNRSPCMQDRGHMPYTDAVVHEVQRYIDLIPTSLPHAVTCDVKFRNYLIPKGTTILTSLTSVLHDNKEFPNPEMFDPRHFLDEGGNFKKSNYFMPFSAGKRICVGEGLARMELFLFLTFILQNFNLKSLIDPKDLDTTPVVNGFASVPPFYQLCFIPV
CYP2C9 act = increases human cytochrome P450 2C9 activity. recombinant CYP2C9, luciferin-H conversion, luminescence; hits give high values; factor 1 = untreated enzyme, 0 = blocked. 96,000 compounds, 1.4% hits. P11712. activation factor at 5 µM;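 active means activation factor of 2 or more for CYP2C9 at a 5 µM dose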;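 further: 0 = sulfaphenazole-blocked wells and 1 = vehicle-only wells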
PostGolgi yeast = growth inhibition of a yeast mutant, post-Golgi transport screen; inhibition, % at 10 µM; post-Golgi transport phenotypic cell assay; 98,000 compounds, 0.9% hits; AID 739;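 further: yeast cells grown in 1536-well plates; yeast grown about 18 h at 30C before absorbance read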
CYP2C19 act = activators of human cytochrome P450 2C19; recombinant CYP2C19, luciferin-H EGE luminescence; hits give high values; 0 = fully inhibited enzyme, 1 = untreated enzyme; 96,000 tested, under 10 active; activation factor at 5 µM; AID 1025;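 active means activation factor of at least 2 at 5 µM in the primary screen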;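 further: 0 = wells with 2.5 mM tranylcypromine and 1 = vehicle-only wells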
The depositor's hits bear a star; . = not tested or not shown. A selection: hits, their analogues and other compounds. The true share with any hit is near 32%. Unless noted, no stated cut-off is given here; in the data, active means inhibition above about 30%; inactive means the rest.

SMILES	PostGolgi ctrl	CYP2C9 inh	CYP2C19 inhib	CYP2C9 act	PostGolgi yeast	CYP2C19 act
COc1cc(/C=C2\SC(c3ccc(C)cc3)=NC2=O)cc(OC)c1OC	-5	63*	22	0.4	6	0.8
Cc1cc(C(F)(F)F)nn1Cc1n[nH]c(=S)n1-c1cccc(Cl)c1	17	-10	-7	1.1	-4	1.1
NC(=O)C1CCN(c2nc(-c3ccccc3)nc3c2oc2ccccc23)CC1	0	14	4	0.9	23	1
CCCCSc1nnc2nc(C)cc(C)n12	19	-15	4	1.2	9	1
CCN(CC)C(=O)CSc1nc2ccccc2c(=O)n1CC1CCCCC1	15	44	33	0.6	-6	0.7
CSc1nnc(Cn2c(=O)sc3ccccc32)n1CCc1ccccc1	13	45	39	0.6	6	0.6
Cc1ccc(C(=O)NCCc2csc(-c3cccnc3)n2)cc1	8	63*	47	0.4	1	0.5
Cc1ccc(-n2c(C)nc3c(cnn3-c3ccc(C)c(C)c3)c2=O)cc1C	47*	5	7	0.9	6	0.9
CC1(C)Cc2cccc(OCC(=O)Nc3cc(C(F)(F)F)ccc3N3CCOCC3)c2O1	8	51*	19	0.5	11	0.8
O=C(N/N=C/c1cccs1)c1cccc2cc[nH]c12	1	.	.	.	0	.
CC1CCCC(NS(=O)(=O)c2ccc3c(c2)OCCO3)C1C (stereo not given)	55*	61*	97*	0.4	-7	0
CCC(C)NCC(=O)Nc1sc2c(c1C(N)=O)CCC2 (stereo not given)	5	1	-2	1	17	1
COCCCn1c(-c2ccccc2Cl)n[nH]c1=S	6	0	42	1	-4	0.6
O=C(NCCc1csc(-c2ccc(C(F)(F)F)cc2)n1)c1cccs1	82*	75*	41	0.2	4	0.6
O=C(Nc1nnc(SCc2ccc(Cl)cc2)s1)C1CCCO1 (stereo not given)	11	73*	49	0.3	1	0.5
Cn1ccnc1SCc1cn2cc(Br)ccc2n1	6	2	65*	1	-19	0.4
Cc1nc(SCC(=O)NC(=O)NCc2ccccc2)nc(C)c1C	2	33	59*	0.7	-6	0.4
Nc1cccc(-n2nncc2-c2ccccc2)c1	7	0	31	1	2	0.7
COCCn1c(SCc2nc3sc(C(=O)OC)c(C)c3c(=O)[nH]2)nc2ccccc21	27	91*	74*	0.1	1	0.3
O=C(NCc1ccccc1)C(c1ccccc1)N(Cc1cccs1)C(=O)c1cnccn1 (stereo not given)	40*	25	62*	0.7	-3	0.4
CC(C)Oc1ccc(C(=O)NCc2ccco2)cc1	5	12	70*	0.9	1	0.3
O=C(CCN1CCOCC1)c1ccccc1	-1	18	4	0.8	17	1
Cc1cc(Cl)ccc1OCC(=O)NCCOc1nc(N2CCCCC2)nc(N2CCOCC2)n1	12	24	9	0.8	0	0.9
CCCOc1ccccc1C1CC(=O)NC(C)=C1C(=O)OCC(C)C (stereo not given)	29	-6	56*	1.1	-1	0.4
CCc1nc2c(n1O)CCc1nonc1-2	3	40	6	0.6	-6	0.9
SMILES	PostGolgi ctrl	CYP2C9 inh	CYP2C19 inhib	CYP2C9 act	PostGolgi yeast	CYP2C19 act
Cc1cccc(OCc2nc(C#N)c(NCCN(C)C)o2)c1	-8	-2	8	1	6	0.9
Cc1ccc(CCNC(=O)C2CCCN(S(=O)(=O)c3cccc4nsnc34)C2)cc1 (stereo not given)	0	11	24	0.9	-6	0.8
NC(=O)CC(O)c1cccc(Cl)c1 (stereo not given)	5	1	-1	1	3	1
CC1(C)C2CCC1(C)C(OC(=O)CSc1nc(N)cc(=O)[nH]1)C2 (stereo not given)	6	-1	22	1	8	0.8
Cc1ccc(S(=O)(=O)CC(=O)c2ccc(C)c([N+](=O)[O-])c2)cc1	-2	-105	-7	2*	-11	1.1
O=C(O)C(Cc1ccccc1)N1C(=O)/C(=C/c2cccc3ccccc23)SC1=S (stereo not given)	7	72*	12	0.3	-2	0.9
